Results from PubChem BioAssay AID1159580 (chemical genetic matrix, 2015).
“And” between values parts separate entries of the source, which are not always exact repeats. Equal values may be shown once. The whole screen tested about 5,500 compounds, of which about 2,000 (36%) were called active. Not shown: some 18% with an inconclusive outcome. Rule as the data show it: active = normalized growth mostly below about 0.91 (no sharp cut-off); inconclusive = no clear call, values can overlap the other calls; inactive = mostly above about 0.92. Some of the results follow.

Assay: chemical genetic growth profiling, strain panel (AID 1159580);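 also: tested at 20 µM; growth read once vehicle control cultures reached saturation at 30 °C; 1 = growth at the plate median or of vehicle wells; lower values mean less growth of the strain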
Settings: S. cerevisiae deletion strains, growth OD
[1] = locus YAL013W, strain DEP1, hits give low values
[2] = locus YBR229C, strain ROT2, hits give low values
[3] = locus YDL101C, strain DUN1, hits give low values
[4] = locus YDR150W, strain NUM1, hits give low values
[5] = locus YEL061C, strain CIN8, hits give low values
[6] = locus YGR078C, strain PAC10, hits give low values
[7] = locus YHR030C, strain SLT2, hits give low values
[8] = locus YHR087W, strain rtc3, hits give low values
[9] = locus YJR043C, strain POL32, hits give low values
[10] = locus YJR075W, strain HOC1, hits give low values
[11] = locus YLR039C, strain RIC1, hits give low values
[12] = locus YLR058C, strain SHM2 (second series), hits give low values
[13] = locus YLR085C, strain ARP6, hits give low values
[14] = locus YLR262C, strain YPT6, hits give low values
[15] = locus YML094W, strain GIM5, hits give low values
[16] = locus YMR219W, strain ESC1, hits give low values
[17] = locus YMR263W, strain SAP30, hits give low values
[18] = locus YNL153C, strain GIM3, hits give low values
[19] = locus YNL298W, strain CLA4 (second series), hits give low values
[20] = locus YNL322C, strain KRE1, hits give low values
[21] = locus YNR030W, strain Alg12, hits give low values
[22] = locus YOL006C, strain TOP1, hits give low values
[23] = locus YPL055C, strain LGE1, hits give low values
[24] = locus YPL241C, strain CIN2, hits give low values
[25] = locus YPR135W, strain CTF4, hits give low values
[26] = locus YJL187C, strain SWE1, hits give low values

Measured: normalized growth

O=C1CSC(c2ccc(Cl)c(Cl)c2)N1c1ccc(F)cc1 (stereo unspecified)
active: locus YDL134C, strain PPH21, hits give low values 0.886
inactive: [1] 0.988 | [2] 0.975 | [3] 0.964 | [4] 0.968 | [5] 0.988 | [6] 0.975 | [7] 0.95 | [8] 0.985 | [9] 0.974 | [10] 0.939 | locus YKL190W, strain CNB1, hits give low values 0.985 | [11] 0.994 | [12] 1 | [13] 0.942 | [14] 0.947 | [15] 0.95 | [16] 0.994 | [17] 0.989 | [18] 0.962 | [19] 0.93 | [20] 0.988 | [21] 0.906 | [22] 0.889 | [23] 0.971 | [24] 0.977 | [25] 0.85

Cc1ccc2c(c1)N(CCO)C(C)(C)CC2C (stereo unspecified)
inactive: [1] 1 | [2] 0.997 | [3] 0.97 | [4] 0.909 | [5] 1.03 | [6] 0.986 | [7] 0.982 | [8] 0.961 | [26] 1 | [9] 0.98 | [10] 0.975 | [11] 0.969 | [12] 0.988 | [13] 1.03 | [14] 0.955 | [15] 0.993 | [16] 0.987 | [17] 0.997 | [18] 1 | [19] 1.04 | [20] 1 | [21] 0.986 | [22] 1.02 | [23] 0.962 | [24] 0.998 | [25] 0.953

COc1cc(OC)c(OC)cc1C=O
inactive: [1] 0.991 | locus YAL021C, strain ccr4, hits give low values 1.01 | locus YAL026C, strain drs2, hits give low values 1 | locus YAL030W, strain snc1, hits give low values 0.998 | locus YBL061C, strain skt5, hits give low values 0.991 | locus YBR009C, strain hhf1, hits give low values 0.993 | locus YBR021W, strain FUR4, hits give low values 1.03 | locus YBR023C, strain chs3, hits give low values 0.991 | locus YBR171W, strain sec66, hits give low values 0.991 | [2] 1.01 | locus YBR231C, strain swc5, hits give low values 0.998 | locus YBR279W, strain paf1, hits give low values 0.997 | locus YCL011C, strain gbp2, hits give low values 1 | locus YCL016C, strain dcc1, hits give low values 0.995 | locus YCL029C, strain bik1, hits give low values 0.972 | locus YCL061C, strain MRC1, hits give low values 0.996 | locus YCL069W, strain vba3, hits give low values 0.999 | locus YCR088W, strain abp1, hits give low values 0.999 | locus YDL005C, strain med2, hits give low values 0.985 | locus YDL035C, strain GPR1, hits give low values 1.01 | locus YDL040C, strain nat1, hits give low values 0.998 | locus YDL074C, strain BRE1, hits give low values 1 | [3] 1.02 | locus YDL185W, strain tfp1, hits give low values 0.94 | locus YDL192W, strain arf1, hits give low values 0.997 | locus YDR001C, strain nth1, hits give low values 0.999 | locus YDR069C, strain doa4, hits give low values 0.991 | locus YDR101C, strain arx1, hits give low values 0.989 | locus YDR137W, strain rgp1, hits give low values 0.973 | [4] 0.991 | locus YDR159W, strain sac3, hits give low values 1 | locus YDR162C, strain NBP2, hits give low values 1.06 | locus YDR195W, strain ref2 1.01 | locus YDR297W, strain sur2, hits give low values 0.989 | locus YDR318W, strain mcm21, hits give low values 0.994 | locus YDR334W, strain swr1, hits give low values 0.987 | locus YDR335W, strain msn5, hits give low values 1 | locus YDR388W, hits give low values 0.988 | locus YDR392W, strain spt3, hits give low values 0.999 | locus YDR502C, strain sam2, hits give low values 0.995 | locus YEL003W, strain gim4, hits give low values 0.999 | locus YEL037C, strain rad23, hits give low values 1 | locus YEL061C, strain CIN8 (second series), hits give low values 1 | [5] 1.01 | locus YER015W, strain faa2, hits give low values 0.997 | locus YER016W, strain bim1, hits give low values 0.994 | locus YER110C, hits give low values 0.968 | locus YER111C, strain swi4, hits give low values 1 | locus YER155C, strain BEM2 (second series), hits give low values 1 | locus YER155C, strain BEM2, hits give low values 0.991 | locus YER167W, strain BCK2, hits give low values 1.02 | locus YFR010W, strain ubp6, hits give low values 0.999 | locus YGL078C, strain dbp3, hits give low values 0.986 | locus YGL086W, strain mad1, hits give low values 0.984 | locus YGL167C, strain pmr1, hits give low values 1 | locus YGL173C, strain kem1, hits give low values 0.997 | locus YGL227W, strain vid30, hits give low values 0.992 | locus YGL240W, strain doc1, hits give low values 1.02 | locus YGL248W, strain PDE1, hits give low values 1.06 | locus YGL253W, strain hxk2, hits give low values 0.992 | locus YGR135W, strain pre9, hits give low values 1.03 | locus YGR252W, strain gcn5, hits give low values 1.08 | locus YHR013C, strain ard1, hits give low values 1.02 | locus YHR027C, strain rpn1, hits give low values 0.994 | [7] 0.994 and 0.979 | locus YHR079C, strain IRE1 (second series), hits give low values 0.987 | locus YHR079C, strain IRE1, hits give low values 0.996 | locus YHR094C, strain hxt1, hits give low values 1 | locus YHR129C, strain ARP1, hits give low values 1.02 | locus YHR142W, strain chs7, hits give low values 0.998 | locus YHR200W, strain rpn10, hits give low values 0.978 | locus YIL066C, strain RNR3, hits give low values 1.04 | locus YIL073C, strain SPO22, hits give low values 0.955 | locus YIL125W, strain kgd1, hits give low values 0.998 | locus YIR030C, strain dcg1, hits give low values 0.99 | locus YJL092W, strain hpr5, hits give low values 0.995 | locus YJL095W, strain BCK1 (second series), hits give low values 0.99 | locus YJL095W, strain BCK1, hits give low values 1.09 and 0.989 | locus YJL115W, strain asf1, hits give low values 1 | locus YJL129C, strain trk1, hits give low values 1 | locus YJL134W, strain LCB3, hits give low values 0.987 | locus YJL154C, strain vps35, hits give low values 0.995 | locus YJL164C, strain tpk1, hits give low values 1 | locus YJL166W, strain qcr8, hits give low values 1.01 | locus YJL168C, strain set2, hits give low values 0.991 | locus YJL187C, strain SWE1 (second series), hits give low values 1.04 | [26] 0.991 | [9] 0.986 | locus YJR066W, strain TOR1, hits give low values 0.916 | [10] 1.01 | locus YKL009W, strain mrt4, hits give low values 0.972 | locus YKL068W, hits give low values 0.985 | locus YKL085W, strain MDH1 (second series), hits give low values 0.988 | locus YKL085W, strain MDH1, hits give low values 0.988 | locus YKL160W, strain elf1, hits give low values 1 | locus YKR001C, strain vps1, hits give low values 1.02 | locus YKR026C, strain gcn3, hits give low values 0.994 | locus YKR091W, strain srl3, hits give low values 0.997 | locus YLL001W, strain dnm1, hits give low values 1.01 | locus YLL026W, hits give low values 0.99 | locus YLL041C, strain sdh2, hits give low values 0.996 | locus YLR027C, strain aat2, hits give low values 1.01 | [11] 0.989 | locus YLR058C, strain SHM2, hits give low values 1.03 | locus YLR102C, strain apc9, hits give low values 0.971 | locus YLR113W, strain HOG1, hits give low values 1.01 | locus YLR221C, strain rsa3, hits give low values 0.992 | locus YLR258W, strain gsy2, hits give low values 1 | locus YLR262C, strain YPT6 (second series), hits give low values 0.985 | [14] 1.02 | locus YLR268W, strain sec22, hits give low values 0.97 | locus YLR320W, strain mms22, hits give low values 0.995 | locus YLR330W, strain CHS5, hits give low values 1.01 | locus YLR342W, strain FKS1 (second series), hits give low values 1.05 | locus YLR342W, strain FKS1, hits give low values 0.997 | locus YLR357W, strain rsc2, hits give low values 0.957 | locus YLR370C, strain arc18, hits give low values 0.997 | locus YLR371W, strain rom2, hits give low values 0.993 | locus YLR384C, strain iki3, hits give low values 1.01 | locus YLR418C, strain cdc73, hits give low values 1.02 | locus YML016C, strain PPZ1, hits give low values 1.01 | locus YML032C, strain rad52, hits give low values 1.04 | locus YML120C, strain ndi1, hits give low values 0.999 | locus YML124C, strain tub3, hits give low values 0.984 | locus YMR058W, strain fet3, hits give low values 1 | locus YMR078C, strain ctf18, hits give low values 0.982 | locus YMR125W, strain sto1, hits give low values 0.991 | locus YMR129W, hits give low values 0.989 | locus YMR205C, strain PFK2, hits give low values 1 | locus YMR223W, strain ubp8, hits give low values 1 | locus YMR231W, strain pep5, hits give low values 0.989 | [17] 1.01 | locus YMR307W, strain GAS1, hits give low values 1.09 | locus YNL067W, strain RPL9B, hits give low values 1.04 | locus YNL071W, strain lat1, hits give low values 1 | locus YNL183C, strain NPR1, hits give low values 0.946 | locus YNL209W, strain ssb2, hits give low values 0.996 | locus YNL233W, strain BNI4, hits give low values 1.06 | locus YNL248C, strain rpa49, hits give low values 1 | locus YNL250W, strain rad50, hits give low values 0.964 | locus YNL271C, strain bni1, hits give low values 0.982 | locus YNL298W, strain CLA4, hits give low values 0.987 | locus YNL307C, strain MCK1, hits give low values 0.999 | locus YNL322C, strain KRE1 (second series), hits give low values 1 | locus YNR049C, strain mso1, hits give low values 0.992 | locus YNR052C, strain pop2, hits give low values 0.995 | locus YOL012C, strain htz1 2.03 | locus YOL147C, strain pex11, hits give low values 1 | locus YOR001W, strain rrp6, hits give low values 0.998 | locus YOR061W, strain CKA2, hits give low values 1.01 | locus YOR069W, strain VPS5, hits give low values 0.989 | locus YOR070C, strain gyp1, hits give low values 0.979 | locus YOR080W, strain dia2, hits give low values 0.987 | locus YOR083W, strain WHI5, hits give low values 1 | locus YOR106W, strain vam3, hits give low values 1.01 | locus YOR136W, strain idh2, hits give low values 0.981 | locus YOR144C, strain elg1, hits give low values 1 | locus YOR184W, strain ser1, hits give low values 0.993 | locus YOR231W, strain MKK1, hits give low values 1 | locus YOR265W, strain rbl2, hits give low values 0.993 | locus YOR270C, strain vph1, hits give low values 1.01 | locus YOR290C, strain snf2, hits give low values 1 | locus YOR316C, strain cot1, hits give low values 0.99 | locus YPL051W, strain arl3, hits give low values 0.992 | locus YPL078C, strain atp4, hits give low values 1 | locus YPL106C, strain sse1, hits give low values 0.958 | locus YPL240C, strain hsp82, hits give low values 0.992 | locus YPL256C, strain CLN2, hits give low values 0.976 | locus YPR119W, strain clb2, hits give low values 0.974 | locus YPR141C, strain kar3, hits give low values 0.975 | locus YPR163C, strain tif3, hits give low values 0.981 | locus YPR167C, strain met16, hits give low values 0.971 | strain wtn01, hits give low values 0.978
